# High-throughput results as filed in PubChem.
# Compounds with a hit are over-represented: about 8.1% of the library has one in this group of screens.
# SW480 rereplic: A quantitative high throughput screen for small molecules that induce DNA re-replication in SW480 colon adenocarcinoma cells; SW480 DNA re-replication, Hoechst DNA content imaging, 48 h; Potency, µM (doses to about 46.1 µM), for the others: at the highest dose re-replication activation, most hits filed as activators; 340,000 compounds, 1.8% hits; further: % of control where 0% means no effect; nearly all actives have a fitted effect of over 55% in size
#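 Cells (250 per well) received 23 nL compound or DMSO by pin tool and were kept 48 hr at 37 C, 5% CO2. Nuclei were then stained with Hoechst for 40 min and scanned for DNA content.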
# MCF10A rerep: A quantitative high throughput screen for small molecules that induce DNA re-replication in MCF 10a normal breast cells; 350,000 compounds, 2.9% hits; Potency, µM (series often up to 46.1 µM), for inactives: at the highest dose activity, positive = re-replication, most hits filed as activators; MCF 10A DNA re-replication, Hoechst nuclear intensity, 48 h; further: % of control where 0% means no effect; nearly all actives have a fitted effect of over 50% in size
# ELG1 DNA repair: qHTS screen for small molecules that inhibit ELG1-dependent DNA repair in human embryonic kidney (HEK293T) cells expressing luciferase-tagged ELG1 | HEK293T ELG1-luciferase reporter, luminescence, 16 h; DNA damage induced by 5-fluorouridine | Potency, µM (top dose mostly 46.1 µM), inactives show at the top dose activity change, negative = inhibition, most hits filed as inhibitors | 330,000 compounds, 2.3% hits; further: on the % scale 0 is the no-effect control and ±100 the full control effect; nearly all actives have a fitted effect of over 55% in size
#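 Cells (2,000 per well) received 5-fluorouridine plus test compound or DMSO and were incubated 16 hr at 37 °C, 5% CO2. Luciferase activity was read by luminescence 30 min after ONE-Glo addition; signal suppression marked inhibition of damage-induced ELG1 function.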
# KB-V1 cytotox: qHTS assay for MDR1-selective chemotherapeutics: Primary screen using the drug-selected MDR subline cells KB-V1. Potency, µM (highest dose often 46.1 µM), most hits filed as cytotoxic. 400,000 compounds, 3.4% hits. KB-V1 MDR cells viability, CellTiter-Glo, 72 h. AID 1347076, 2019; further: on the % scale 0 is the no-effect control and ±100 the full control effect; nearly all actives have a fitted effect of over 60% in size
#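 Drug-selected KB-V1 cells, grown in DMEM lacking phenol red with 10% FBS, receive compound titrations; after three days at 37 degrees C, surviving cell ATP is quantified by CellTiter-Glo luminescence and responses normalized and curve-fitted.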
# KB-3-1 cytotox: qHTS assay for MDR1-selective chemotherapeutics: Primary screen using the parental adenocarcinoma cell KB-3-1 | KB-3-1 viability, CellTiter-Glo ATP luminescence, 72 h | Potency, µM (highest dose often 46.1 µM), hits mostly cytotoxic | 400,000 compounds, 1.4% hits | AID 1347075, 2019; further: on the % scale 0 is the no-effect control and ±100 the full control effect; nearly all actives have a fitted effect of over 60% in size
#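 Cells are dispensed, compounds pinned in, plates held at 37 °C for 72 h, then CellTiter-Glo is added and luminescence read after 10 minutes. Cell line: parental KB-3-1 in phenol-red-free DMEM, 10% FBS.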
# Active calls of the source: *; i = inactive; ? = inconclusive; / = no result given; [ ] = remark or other dose. The call rests on the fitted dose curve; in most records, active means well fitted curve in the direction sought with a large enough effect; inconclusive means small, poorly fitted or top-dose-only effect, or another doubt; inactive means no such curve, though single readings can be large; an effect the other way counts as inactive or inconclusive. Potency means the concentration at half of the fitted maximal effect.
SMILES,SW480 rereplic,MCF10A rerep,ELG1 DNA repair,KB-V1 cytotox,KB-3-1 cytotox
COc1ccc(OCC(=O)OCc2cc(=O)n3nc(C4CCCCC4)sc3n2)cc1,/,/,/,i,i
O=C(N/N=C/c1c(O)n(-c2ccccc2Cl)c(=O)c2ccccc12)c1cccnc1,16µM*,?,-15%,?,i
CCOc1ccccc1N(CC(=O)NC(C)(C)C)C(=O)Cn1nnc(-c2ccc(C)o2)n1,-7%,-2%,?,2.9µM*,i
CCc1ccc(CNC(=O)C2COc3ccccc3C2)cc1 (stereo not given),/,/,/,i,i
O=C(O)c1cc2cccc([N+](=O)[O-])c2[nH]1,/,/,/,i,i
CCCCn1c(N)c(N(CCOC)C(=O)c2ccc(C)o2)c(=O)[nH]c1=O,3%,2%,28%,i,i
O=C(NNC1=Nc2ccccc2SC1)c1ccc(Cl)cc1,18µM*,?,6.5µM*,?,?
COc1ccc(S(=O)(=O)NCc2ccccn2)cc1NC(=O)c1ccc(C)cc1,2%,?,?,?,9.2µM*
CCS(=O)(=O)N1Cc2ccccc2CC1C(=O)Nc1nnc(SCc2ccc(F)cc2)s1 (stereo not given),?,?,-4%,4.1µM*,i
C=CCNC(=O)c1c(N)n(-c2cccc(S(N)(=O)=O)c2)c2nc3ccccc3nc12,4.1µM*,3.3µM*,9.2µM*,i,?
O=C(Nc1nc2ccc(F)cc2s1)C1CCN(S(=O)(=O)c2cc([N+](=O)[O-])ccc2Cl)CC1,?,?,?,15µM*,15µM*
O=C(NCc1ccco1)c1ccc(COc2cccc3ccccc23)cc1,?,-6%,-3%,21µM*,i
CC1(C)C(=O)Nc2ccccc2N1C(=O)Cn1ncc(Cl)c(Cl)c1=O,9.2µM*,?,?,i,?
CN(C)NC1=CC(=[N+]2CCCC2)CC(C)(C)C1,-3%,8%,3%,i,i
CCOC(=O)C1=C(C)NC(SCC(N)=O)=C(C#N)C1c1cccs1 (stereo not given),3%,-6%,-12%,i,?
C=CCN1C(=O)/C(=C/c2ccc(OC(C)=O)c(OCC)c2[N+](=O)[O-])SC1=S,23%,3.7µM*,?,?,?
CC(=O)NCCNC(=O)c1ccc(Cn2c(=O)[nH]c3ccsc3c2=O)cc1,-2%,1%,1%,i,i
CC1=C(C(=O)OCc2ccc(C)cc2)C(c2cccc(F)c2F)CC(=O)N1 (stereo not given),/,/,/,i,i
Cc1cc(C(=O)N/N=C/c2ccc(N(C)C)cc2)c2ccccc2n1,18µM*,7.1µM*,9%,?,9.2µM*
CC1CCCN(C(=O)CN2CCC(c3nc4ccc(Cl)cc4[nH]3)CC2)C1 (stereo not given),-12%,2%,?,?,i
O=C(NCCc1ccccc1)C1Cc2c(-c3ccc(Cl)cc3)ccnc2O1 (stereo not given),/,/,/,i,i
CC1CCc2c(C(=O)NCC3CCCO3)csc2C1 (stereo not given),-1%,1%,?,i,i
Cc1ccc(-c2nnc(NC(=O)Nc3ccc4ccccc4c3)s2)cc1,/,/,/,?,i
Cn1c(N)c(C(=O)COC(=O)c2ccccc2C(=O)c2ccccc2)c(=O)n(C)c1=O,0%,16%,-13%,i,?
CN1C/C(=C\c2ccc(N3CCOCC3)cc2)C(=O)/C(=C/c2ccc(N3CCOCC3)cc2)C1,?,18µM*,?,21µM*,?
SMILES,SW480 rereplic,MCF10A rerep,ELG1 DNA repair,KB-V1 cytotox,KB-3-1 cytotox
CCOc1ccc(CCNC(=O)Cn2c(-c3cccs3)cc3ccccc32)cc1,/,/,/,i,i
COc1ccc(N2C(=O)C(C)(C)C2c2c(O)ccc3ccccc23)cc1 (stereo not given),?,?,-3%,i,i
CC1(C(=O)Nc2ccc(F)c(Cl)c2)Cc2c(-c3cccc(C(N)=O)c3)ccnc2O1 (stereo not given),/,/,/,?,i
O=C(Nc1cnn(Cc2ccc(Cl)cc2Cl)c1)c1noc2c1CCCC2,19%,16%,?,10µM*,i
C/C(=N\Nc1cc(N2CCCCC2)nc(C)n1)c1ccc(Br)cc1,?,12µM*,16µM*,?,?
Cc1cc(C)c(NC(=O)CSCc2c(C)noc2C)c(C)c1,-5%,7%,-7%,23µM*,i
C=CCN(C(=O)c1csnn1)C(C(=O)NC1CCCC1)c1ccccc1 (stereo not given),-15%,7%,-11%,i,i
CC(C)(C)OC(=O)N1CCN(C(=O)c2[nH]cnc2C(=O)Nc2ccc(Cl)cc2)CC1,-2%,12%,21µM*,i,i
COc1ccccc1CCNC(=O)c1cnn2c(C(F)F)cc(C)nc12,-9%,-8%,-6%,i,i
Cc1nnc(SCC(=O)Nc2nc(-c3ccccc3)cs2)n1N,-6%,0%,?,i,i
COc1cc2c(c(OC)c1OC)C(=O)CC2,-15%,-1%,15%,i,i
COc1cc2c(cc1NC(=O)CSc1ccc(C)cc1)oc1ccccc12,21%,?,?,i,i
Cn1nc(-c2ccc(OCC(=O)Nc3ccccc3)cc2)c2ccccc2c1=O,-12%,1%,?,?,i
Nc1nonc1-n1nnc(C(=O)N/N=C/c2ccccc2)c1CSc1ccccc1,?,?,-6%,i,i
CCN(CC)CCCNc1nc2cc(OC)c(OC)cc2c2nc(-c3ccccc3)nn12,?,?,-1%,16µM*,23µM*
CN(Cc1ccccc1)C(=O)COc1ccc(Br)cc1Cl,18%,-9%,0%,i,i
O=C(NCc1cccnc1)C1CC(c2cccc(Br)c2)=NO1 (stereo not given),?,5.8µM*,-8%,i,?
CC(C)N1CCc2c(sc(NC(=O)c3ccc(S(=O)(=O)N4CCCCC4C)cc3)c2C(N)=O)C1 (stereo not given),21µM*,?,-5%,i,i
Cc1ccc(C(=O)Nc2cccc3ccccc23)o1,5.2µM*,?,/,i,i
CN(C)S(=O)(=O)c1ccc(Cl)c(C(=O)Nc2cccc([N+](=O)[O-])c2)c1,-23%,-4%,8.2µM*,i,?
Nc1c(C(=O)NCCc2ccccc2)sc2nc(N3CCOCC3)c3c(c12)CCCC3,15µM*,16µM*,-16%,i,i
Cc1cccc(OCC(=O)Nc2ccc3c(c2)nc(CCN2CCCCC2)n3C)c1,-12%,-1%,-3%,i,i
